Screens (PubChem)
Hits are enriched below; roughly 27% of the tested compounds scored in any of these assays.
CYP2C9 act: increases human cytochrome P450 2C9 activity; AID 1024; hit rate 1.4% among 96,000; activation factor at 5 µM; P11712; recombinant CYP2C9, luciferin-H conversion, luminescence; hits give high values; factor 1 = untreated enzyme, 0 = blocked;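 active means activation factor of 2 or more for CYP2C9 at a 5 µM dose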;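 further: 0 = sulfaphenazole-blocked wells and 1 = vehicle-only wells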
CYP2C19 act: cytochrome P450 2C19 (human) activation. 96,000 tested, under 10 active. AID 1025. recombinant CYP2C19, luciferin-H EGE luminescence; hits give high values; 0 = fully inhibited enzyme, 1 = untreated enzyme. P33261. activation factor at 5 µM;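 active means activation factor of at least 2 at 5 µM in the primary screen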;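 further: 0 = wells with 2.5 mM tranylcypromine and 1 = vehicle-only wells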
Cav32 inh: inhibitors of human Cav3.2 T-type calcium channel | Cav3.2-expressing cells, Fluo-4 calcium fluorescence FDSS; hits give low values | B-score at 10 µM | hit rate 4% among 100,000;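 active means single-dose well whose peak fluorescence ratio is a statistical outlier from its plate by either plate-standardised score or position-corrected B-score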
CYP2C9 inh: inhibitors of human CYP2C9. inhibition, % at 5 µM. CYP2C9 Supersomes, luciferin-H conversion, luminescence. AID 777. P11712. hit rate 20% among 96,000;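 active means blocking of liver enzyme CYP2C9 beyond about 50% at 5 µM, limit read from the data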
CYP2C19 inh: human CYP2C19 inhibition. hit rate 21% among 96,000. AID 778. inhibition, % at 5 µM. P33261. CYP2C19 Supersomes, luciferin-H EGE luminescence, 30 min;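 active means CYP2C19 inhibition above a set limit at 5 µM in the primary screen, cut at about 50% in these data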;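 further: plate controls were negative control wells for no effect and 2.5 mM tranylcypromine positive control for full effect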
* = called active by the depositor; . = no result shown.

SMILES	CYP2C9 act	CYP2C19 act	Cav32 inh	CYP2C9 inh	CYP2C19 inh
CC(C)(C)NC(=O)NC(=O)CSc1ncc(C(F)(F)F)cc1Cl	1.1	1	-0.011	-6	4
CS(=O)(=O)N1CCN(C(=O)c2cc(-c3ccncc3)nc3ccc(Cl)cc23)CC1	0.3	0.6	1.1	68*	36
CCCc1cc2c(cc1NC(=O)c1ccccc1C)OCO2	0.7	0	0.31	28	95*
Cc1cccc(NC(=O)CCCN2C(=O)c3cccc4cccc(c34)C2=O)c1	1.5	1.1	0.88	-53	-7
O=[N+]([O-])c1ccc(NCCNc2ccc(Cl)nn2)cc1	0.8	0.8	-0.21	18	22
O=C1CC(N2CCC(c3nc4ccccc4o3)CC2)C(=O)N1c1cc(Cl)cc(Cl)c1 (configuration not stated)	0.2	0.7	-1.3	78*	33
COc1cc(-c2nnn(CC#N)n2)ccc1OCc1ccccc1	0.2	0	-0.63	76*	96*
CC(=O)c1ccc(OCC(O)Cn2nnc3ccccc32)cc1 (configuration not stated)	0.3	0.2	0.88	72*	76*
CCCCNC(=O)C1CCCN1C(=O)Nc1cccc(OC)c1 (configuration not stated)	1.1	1.1	0.76	-8	-7
O=C(Cn1nnc(-c2ccccc2)n1)NCc1ccco1	1.1	0.4	-0.83	-12	61*
Cc1cc(C)cc(OCC(=O)Nc2cccc(-c3nnc(-c4ccco4)o3)c2)c1	0.2	0.3	-2.2	80*	67*
O=C(CSc1cn(CCNC(=O)c2cccs2)c2ccccc12)NCC1CCCO1 (configuration not stated)	0.2	0.7	1.3	81*	34
CCS(=O)(=O)N1CCC(C(=O)N2CCc3ccccc3C2)CC1	1.2	0.4	.	-20	60*
COc1cc(NC(=O)c2cccc(Cl)c2)c(OC)cc1NC(=O)CN1CCOCC1	0.9	1	-0.53	14	-2
Cc1ccc(S(=O)(=O)c2c(N)n(CCCO)c3nc4ccccc4nc23)cc1	0.1	0.1	0.21	92*	92*
COc1ccc(N2C(=O)C(Cl)=C(NCc3ccccc3)C2=O)cc1	0	0	-3.5	96*	99*
Cn1c(=O)n(C)c2cc(S(=O)(=O)NCCOCCO)ccc21	1	1.1	3.1	-1	-7
Cc1cc(NC(=O)CSc2nnc(-c3c[nH]c4ccccc34)n2-c2ccc(Cl)cc2)no1	1.2	1.1	-0.026	-25	-12
O=C(CN(Cc1ccco1)C(=O)CCC(=O)Nc1ccccn1)NCCc1ccccc1	0.4	0.3	-0.98	58*	69*
CC(O)CCC(=O)NCCNC(=O)CCC(C)O (configuration not stated)	1.1	1.2	-1.2	-15	-18
COc1ccc(C)cc1NC(=O)CN(C)S(=O)(=O)c1cnc[nH]1	0.3	0.2	1.5	73*	78*
CCOc1cc(N2CCOCC2)c(OCC)cc1NC1=NCCCCC1	0.9	0.8	-0.63	6	15
CCn1c(SCC(=O)NC2CCCC2)nnc1-c1c[nH]c2ccccc12	0.2	0.6	2.9	78*	42
CC(NC(=O)CCl)c1ccc(Cl)c(Cl)c1 (configuration not stated)	0.5	0.1	-0.89	47	86*
COc1ccccc1CNC(=O)C(CCSC)NC(=O)C1CCC(C)CC1 (configuration not stated)	0.8	0.8	-0.15	20	18
SMILES	CYP2C9 act	CYP2C19 act	Cav32 inh	CYP2C9 inh	CYP2C19 inh
NC(=O)c1ncc(C(F)(F)F)cc1Oc1cccc(C(F)(F)F)c1	0.6	0.1	0.59	43	93*
CCOC(=O)c1ccc(CNC(=O)Cn2nnc(-c3ccc(C)cc3)n2)o1	0.4	0.8	-1.6	60*	18
CC1CCc2ccc(F)cc2N1S(=O)(=O)c1cccs1 (configuration not stated)	0.6	0.4	.	40	62*
CCOC(=O)CSc1nc2ccccc2c(=O)n1CCN1CCOCC1	.	.	0.4	.	.
COc1cc2c(C#N)c(N3CCN(c4ccccc4OC)CC3)nc(N)c2c(N)n1	0.3	0	0.81	68*	100*
Cc1nc2ccccc2c(=O)n1/N=C/c1cn(-c2ccccc2)nc1-c1cccs1	0	0.2	-4*	98*	80*
C=CCC(C#Cc1ccc(C)cc1)N(CC)CC (configuration not stated)	1	0.9	0.31	3	13
COc1ccc(C2NC(C(=O)O)CS2)cc1COCC(F)(F)F (configuration not stated)	.	.	1.2	.	.
Cc1cccc(N2C(N)=NC(N)=NC23CCCCC3)c1	0.9	1	0.38	7	0
CC(C)NC(=O)[C@@H]1C[C@@]1(C)[C@@H](NC(=O)OCc1ccccc1)c1ccccc1	.	.	0.19	.	.
O=C(CCNS(=O)(=O)c1ccccc1F)NCc1ccc2c(c1)OCO2	0.7	0.3	0.94	28	70*
O=C(Nc1cnccn1)c1cccs1	1.1	1.1	-0.11	-9	-10
O=C(c1ccc(Br)o1)N(c1ccc(Br)cc1)C1C=CS(=O)(=O)C1 (configuration not stated)	0.4	0.1	-0.052	59*	86*
COc1ccc(/C=C(/C#N)S(=O)(=O)c2ccc(C)cc2)cc1	1.4	0.6	-1.7	-44	42
CC(=O)Nc1ccc(-c2csc(NCc3ccco3)n2)cc1	.	.	0.01	.	.
CN(C)S(=O)(=O)N1CCN(S(=O)(=O)c2ccc3ccccc3c2)CC1	1.1	0.9	1.3	-7	6
c1coc(-c2nnc3sc(-c4cccs4)nn23)c1	0.5	0.4	-0.43	45	64*
COc1ccccc1N1CCN(c2cc(=O)n(Cc3ccc(F)cc3)c(=O)[nH]2)CC1	.	.	-6.1*	.	.
COc1cc2c(cc1OC)CN(CC(=O)Nc1ccccc1C#N)CC2	0.4	0.5	0.84	60*	55*
O=C(CN1C(=O)C2C3C=CC(C3)C2C1=O)NCCC1=CCCCC1 (configuration not stated)	0.9	0.5	-0.52	15	51*
O=C(CCCOc1ccccc1)Nc1ccc2c(c1)OCCO2	0.4	0.2	0.4	55*	81*
CCOc1ccccc1OCCOc1ccc(F)cc1	1.1	0.4	-1.6	-9	57*
O=C(c1ccc2c(c1)OCO2)N1CCC2(CC1)Oc1ccc(Cl)cc1C(=O)C21CC(c2cccnc2)=NO1 (configuration not stated)	.	.	0.076	.	.
Cc1ccsc1CN1CCN(c2ccccn2)CC1	0.3	0.1	.	70*	93*
O=C(CN1C(=O)C2CC=C(Cl)CC2C1=O)Nc1ccc(C(=O)O)cc1 (configuration not stated)	1.1	1.1	-0.0062	-14	-8
CCNc1cccc2c1C(=O)N(C)C2=O	1.1	0.9	-4.1*	-8	8
O=C(CSc1nccc(=O)[nH]1)c1ccccc1Br	0.4	0.9	0.043	55*	11
